Reference: PubChem BioAssay (Tox21)
“And” between values parts separate entries of the source, which are not always exact repeats. Identical values can stand only once. Records with an inconclusive call do not appear. Some structures have more than one record in an assay (separate samples or runs), and their calls can disagree. The source made the active and inactive calls. Calls come from the whole dose curve; as a rule, active = well fitted curve in the direction sought with a large enough effect in the repeat runs; inconclusive = weak or mixed curves; inactive = no such curve, though single readings can be large; an effect the other way counts as inactive or inconclusive.

Assays:
[1] = Human pregnane X receptor (PXR) small molecule agonists, qHTS cell viability counter screen (AID 1346977); note: nearly all actives have a fitted effect of over 50% in size; note: potency is the fitted concentration of half-maximal effect
Outline: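 Same-well viability read: CellTiter-Fluor added after 23 hr compound exposure, fluorescence measured 1 hr later. Cells were PXR-Luc HepG2 seeded at 2,000/well in 5% charcoal-stripped FBS medium, rested 5 hr before dosing at 37 C.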

[2] = Caspase-3/7 induction in HepG2 cells by small molecules, qHTS assay (AID 1346978); note: nearly all actives have a fitted effect of over 15% in size
Outline: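 Wild-type HepG2 cells (2,000/well) were settled 5 h at 37 C, 5% CO2, then exposed to compounds in DMSO for 17 h. Caspase-3/7 activity was read by luminescence 30 min after adding Caspase-Glo 3/7 reagent at room temperature.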

[3] = Caspase-3/7 induction in CHO-K1 cells by small molecules, qHTS cell viability counter screen (AID 1346979); note: nearly all actives have a fitted effect of over 35% in size; note: potency is the fitted concentration of half-maximal effect
Outline: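 Cytotoxicity counter screen: CellTiter-Fluor added to compound-treated wild-type CHO-K1 cells at 16 h (37C, 5% CO2), fluorescence measured 1 h later; same wells as caspase-3/7 measurement.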

[4] = Caspase-3/7 induction in HepG2 cells by small molecules, qHTS cell viability counter screen (AID 1346981); note: series mostly up to about 92 µM; nearly all actives have a fitted effect of over 30% in size
Outline: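 Cell viability is measured as a cytotoxicity counter screen alongside the Caspase-Glo 3/7 readout in identical wells. Wild-type HepG2 cells are treated with test compounds for 16 hr at 37 C before CellTiter-Fluor addition and a 1-hr incubation.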

[5] = target: Nuclear receptor subfamily 1 group I member 2 (Homo sapiens) (UniProt O75469); test: Human pregnane X receptor (PXR) small molecule agonists, qHTS assay (AID 1346982); note: nearly all actives have a fitted effect of over 35% in size; note: potency is the fitted concentration of half-maximal effect
Sequence of Nuclear receptor subfamily 1 group I member 2 (Homo sapiens) (O75469 whole entry, looked up): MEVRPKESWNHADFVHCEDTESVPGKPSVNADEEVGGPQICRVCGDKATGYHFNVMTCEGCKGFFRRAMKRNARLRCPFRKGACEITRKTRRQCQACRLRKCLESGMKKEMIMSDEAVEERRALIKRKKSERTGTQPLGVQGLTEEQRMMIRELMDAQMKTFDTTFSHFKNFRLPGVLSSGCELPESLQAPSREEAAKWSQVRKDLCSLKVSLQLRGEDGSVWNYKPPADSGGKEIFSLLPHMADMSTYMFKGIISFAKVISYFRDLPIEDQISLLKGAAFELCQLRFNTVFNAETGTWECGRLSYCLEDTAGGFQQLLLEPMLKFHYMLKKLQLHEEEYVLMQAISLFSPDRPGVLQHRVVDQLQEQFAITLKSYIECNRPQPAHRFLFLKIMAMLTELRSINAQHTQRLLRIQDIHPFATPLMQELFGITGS
Outline: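 Cells: HepG2 stably carrying PXR-Luc. Medium held 5% charcoal-stripped FBS. Compounds in DMSO added after 5 hr plating, incubated 24 hr, then luminescence quantified with ONE-Glo.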

[6] = target: Cytochrome P450 2D6 (Homo sapiens) (UniProt P10635); test: Cytochrome P450 Family 2 Subfamily D Member 6 (CYP2D6) small molecule antagonists: luciferase reporter qHTS assay (AID 1671196); note: nearly all actives have a fitted effect of over 50% in size; note: potency is the fitted concentration of half-maximal effect
Sequence of Cytochrome P450 2D6 (Homo sapiens) (P10635 whole entry, looked up): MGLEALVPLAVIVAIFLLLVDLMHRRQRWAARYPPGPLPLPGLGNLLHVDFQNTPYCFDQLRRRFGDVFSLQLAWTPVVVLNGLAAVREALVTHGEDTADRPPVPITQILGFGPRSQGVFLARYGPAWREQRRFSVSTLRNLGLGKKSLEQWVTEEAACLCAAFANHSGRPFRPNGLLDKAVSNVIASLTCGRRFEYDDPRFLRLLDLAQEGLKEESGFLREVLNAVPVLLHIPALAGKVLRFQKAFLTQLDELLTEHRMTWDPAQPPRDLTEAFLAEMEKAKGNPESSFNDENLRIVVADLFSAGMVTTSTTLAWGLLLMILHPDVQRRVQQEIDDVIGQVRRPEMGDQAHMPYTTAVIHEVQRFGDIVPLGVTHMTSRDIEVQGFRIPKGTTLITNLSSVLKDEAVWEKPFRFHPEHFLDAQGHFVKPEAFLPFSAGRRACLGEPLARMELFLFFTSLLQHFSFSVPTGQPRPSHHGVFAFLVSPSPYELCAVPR
Outline: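 Enzyme and proluciferin substrate were first combined with test chemical for 10 min at room temperature. Adding NADPH regeneration solution started a 1 h reaction, stopped with luciferin detection reagent and read by luminescence 20 min later.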

[7] = target: Cytochrome P450 2C19 (Homo sapiens) (UniProt P33261); test: Cytochrome P450 Family 2 Subfamily C Member 19 (CYP2C19) small molecule antagonists: luciferase reporter qHTS assay (AID 1671197); note: nearly all actives have a fitted effect of over 65% in size; note: potency is the fitted concentration of half-maximal effect
Sequence of Cytochrome P450 2C19 (Homo sapiens) (P33261 whole entry, looked up): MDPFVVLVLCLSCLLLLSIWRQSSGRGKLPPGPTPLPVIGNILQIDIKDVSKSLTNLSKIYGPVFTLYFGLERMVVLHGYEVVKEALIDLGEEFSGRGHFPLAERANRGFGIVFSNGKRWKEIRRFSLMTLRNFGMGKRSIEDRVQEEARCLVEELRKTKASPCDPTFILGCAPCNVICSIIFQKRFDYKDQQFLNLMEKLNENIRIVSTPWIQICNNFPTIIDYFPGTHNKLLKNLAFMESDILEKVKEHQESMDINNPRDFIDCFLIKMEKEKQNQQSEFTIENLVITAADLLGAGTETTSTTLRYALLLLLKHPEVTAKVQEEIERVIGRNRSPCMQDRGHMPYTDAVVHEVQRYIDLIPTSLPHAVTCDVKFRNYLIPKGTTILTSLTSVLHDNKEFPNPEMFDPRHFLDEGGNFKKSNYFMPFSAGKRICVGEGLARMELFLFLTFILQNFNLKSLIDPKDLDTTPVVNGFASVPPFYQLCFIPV
Outline: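 Inhibition of CYP2C19 was scored from loss of luminescence in a P450-Glo proluciferin substrate assay, NADPH-started and run 1 h at 37C, with ketoconazole as positive control.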

[8] = target: Cytochrome P450 2C9 (Homo sapiens) (UniProt P11712); test: Cytochrome P450 Family 2 Subfamily C Member 9 (CYP2C9) small molecule antagonists: luciferase reporter qHTS assay (AID 1671198); note: nearly all actives have a fitted effect of over 50% in size; note: potency is the fitted concentration of half-maximal effect
Sequence of Cytochrome P450 2C9 (Homo sapiens) (P11712 whole entry, looked up): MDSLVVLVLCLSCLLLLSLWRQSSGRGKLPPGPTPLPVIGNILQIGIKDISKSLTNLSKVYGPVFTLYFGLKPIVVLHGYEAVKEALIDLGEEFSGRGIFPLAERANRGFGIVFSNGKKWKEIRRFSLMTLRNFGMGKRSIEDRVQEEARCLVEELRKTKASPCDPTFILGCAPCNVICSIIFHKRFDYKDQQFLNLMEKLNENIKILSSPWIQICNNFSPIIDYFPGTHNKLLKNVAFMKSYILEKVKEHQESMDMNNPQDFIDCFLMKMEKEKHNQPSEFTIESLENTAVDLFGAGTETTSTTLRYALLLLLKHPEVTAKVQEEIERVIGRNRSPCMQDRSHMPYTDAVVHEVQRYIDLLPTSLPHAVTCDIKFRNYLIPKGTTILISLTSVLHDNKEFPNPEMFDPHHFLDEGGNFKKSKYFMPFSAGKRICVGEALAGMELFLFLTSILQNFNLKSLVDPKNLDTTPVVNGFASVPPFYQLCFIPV
Outline: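 CYP2C9 activity was measured with a P450-Glo proluciferin substrate. Enzyme–substrate mix was held with compound for 10 min at room temperature, then NADPH regeneration solution was added for 1 h at 37C. Luciferin product was read as luminescence.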

[9] = target: Voltage-gated inwardly rectifying potassium channel KCNH2 (Homo sapiens) (UniProt Q12809); test: Human Ether-a-go-go-Related Gene (hERG) channel small molecule antagonists: fluorescence cell-based qHTS assay (AID 1671200); note: nearly all actives have a fitted effect of over 50% in size; note: potency is the fitted concentration of half-maximal effect
Sequence of Voltage-gated inwardly rectifying potassium channel KCNH2 (Homo sapiens) (Q12809 whole entry, looked up): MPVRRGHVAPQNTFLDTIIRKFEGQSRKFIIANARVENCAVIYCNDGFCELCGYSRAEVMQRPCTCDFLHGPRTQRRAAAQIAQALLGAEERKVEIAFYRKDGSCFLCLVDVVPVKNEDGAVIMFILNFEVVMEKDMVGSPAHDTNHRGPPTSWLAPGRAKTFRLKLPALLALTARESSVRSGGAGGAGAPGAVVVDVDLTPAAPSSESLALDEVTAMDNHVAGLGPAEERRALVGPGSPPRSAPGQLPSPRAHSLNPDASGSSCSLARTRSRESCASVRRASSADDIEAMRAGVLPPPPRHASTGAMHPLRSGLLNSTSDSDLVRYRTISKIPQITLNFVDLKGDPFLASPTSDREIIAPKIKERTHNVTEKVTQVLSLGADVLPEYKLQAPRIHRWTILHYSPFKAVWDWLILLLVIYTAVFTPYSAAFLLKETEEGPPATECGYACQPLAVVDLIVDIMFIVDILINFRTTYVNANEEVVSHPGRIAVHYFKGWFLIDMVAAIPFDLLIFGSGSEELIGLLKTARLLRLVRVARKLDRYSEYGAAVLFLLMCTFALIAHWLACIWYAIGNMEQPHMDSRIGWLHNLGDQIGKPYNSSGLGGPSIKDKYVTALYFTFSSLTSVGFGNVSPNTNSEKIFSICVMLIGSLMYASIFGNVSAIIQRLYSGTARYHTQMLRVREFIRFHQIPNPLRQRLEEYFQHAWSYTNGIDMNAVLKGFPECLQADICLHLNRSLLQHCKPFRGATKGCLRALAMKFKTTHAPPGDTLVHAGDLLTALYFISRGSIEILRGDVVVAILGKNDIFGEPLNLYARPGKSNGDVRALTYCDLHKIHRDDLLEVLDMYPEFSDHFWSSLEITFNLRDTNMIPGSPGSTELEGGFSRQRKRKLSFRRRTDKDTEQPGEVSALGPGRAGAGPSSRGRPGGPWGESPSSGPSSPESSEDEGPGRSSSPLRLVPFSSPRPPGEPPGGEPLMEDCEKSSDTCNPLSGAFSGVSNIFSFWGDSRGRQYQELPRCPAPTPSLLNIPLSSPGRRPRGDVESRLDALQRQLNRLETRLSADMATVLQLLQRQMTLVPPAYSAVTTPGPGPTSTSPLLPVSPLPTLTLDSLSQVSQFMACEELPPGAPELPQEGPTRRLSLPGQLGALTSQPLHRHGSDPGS
Outline: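 Thallium flux as potassium surrogate: FluxOR II dye loaded 1 h at room temperature into hERG-expressing U2OS cells, then stimulus buffer added after 10 min. Kinetic 480 nm excitation/540 nm emission read, 2 min.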

[10] = target: Cytochrome P450 3A4 (Homo sapiens) (UniProt P08684); test: Cytochrome P450 Family 3 Subfamily A Member 4 (CYP3A4) small molecule antagonists: luciferase reporter qHTS assay (AID 1671201)
Sequence of Cytochrome P450 3A4 (Homo sapiens) (P08684 whole entry, looked up): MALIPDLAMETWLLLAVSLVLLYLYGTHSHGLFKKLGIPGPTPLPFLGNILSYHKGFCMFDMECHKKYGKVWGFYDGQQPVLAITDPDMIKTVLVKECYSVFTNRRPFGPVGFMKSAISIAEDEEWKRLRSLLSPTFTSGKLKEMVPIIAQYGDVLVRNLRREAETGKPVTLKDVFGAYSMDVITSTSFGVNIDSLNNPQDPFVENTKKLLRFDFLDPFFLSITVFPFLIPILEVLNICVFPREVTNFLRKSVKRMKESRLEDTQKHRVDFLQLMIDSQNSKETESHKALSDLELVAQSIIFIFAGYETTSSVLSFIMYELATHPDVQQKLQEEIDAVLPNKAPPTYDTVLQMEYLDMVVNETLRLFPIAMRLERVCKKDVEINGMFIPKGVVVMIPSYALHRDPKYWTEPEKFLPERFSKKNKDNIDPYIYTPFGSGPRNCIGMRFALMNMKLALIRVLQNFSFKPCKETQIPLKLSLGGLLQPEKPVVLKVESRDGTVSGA
Outline: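 Recombinant human CYP3A4 converts a proluciferin substrate to luciferin over 1 h at room temperature after NADPH regeneration solution is added (compound preincubated 10 min); detection reagent stops reaction, luminescence read 20 min later as relative units.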

[11] = target: Cytochrome P450 1A2 (Homo sapiens) (UniProt P05177); test: Cytochrome P450 Family 1 Subfamily A Member 2 (CYP1A2) small molecule antagonists: luciferase reporter qHTS assay (AID 1671199); note: nearly all actives have a fitted effect of over 50% in size; note: potency is the fitted concentration of half-maximal effect
Sequence of Cytochrome P450 1A2 (Homo sapiens) (P05177 whole entry, looked up): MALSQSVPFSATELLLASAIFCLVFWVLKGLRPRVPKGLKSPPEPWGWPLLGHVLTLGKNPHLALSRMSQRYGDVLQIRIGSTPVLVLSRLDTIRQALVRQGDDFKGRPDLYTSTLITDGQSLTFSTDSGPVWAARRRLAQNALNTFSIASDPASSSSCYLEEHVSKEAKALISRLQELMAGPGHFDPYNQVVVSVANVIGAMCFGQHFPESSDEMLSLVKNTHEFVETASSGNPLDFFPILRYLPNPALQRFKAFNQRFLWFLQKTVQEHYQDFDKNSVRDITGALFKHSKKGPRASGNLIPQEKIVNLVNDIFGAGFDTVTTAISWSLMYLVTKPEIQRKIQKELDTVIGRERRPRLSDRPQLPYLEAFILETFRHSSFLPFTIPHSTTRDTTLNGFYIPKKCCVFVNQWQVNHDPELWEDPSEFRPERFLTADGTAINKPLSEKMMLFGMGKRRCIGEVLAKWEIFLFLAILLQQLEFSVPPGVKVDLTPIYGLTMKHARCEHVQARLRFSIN
Outline: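 Compounds were incubated with CYP1A2 and a luminogenic proluciferin substrate for 10 min at room temperature before the reaction was started with NADPH regeneration solution. After 1 h, detection reagent was added and light output, proportional to CYP activity, was recorded.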

[12] = Caspase-3/7 induction in CHO-K1 cells by small molecules, qHTS assay (AID 1346980); note: nearly all actives have a fitted effect of over 15% in size
Outline: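 Wild-type cells were seeded at 1,500 per well and settled 5 hr at 37 C, 5% CO2, then exposed to DMSO-dissolved compounds for 17 hr. Caspase-Glo 3/7 reagent was added, and luminescence was read after 30min at room temperature.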

[13] = target: Nuclear receptor subfamily 1 group I member 2 (Rattus norvegicus) (UniProt Q9R1A7); test: Rat pregnane X receptor (rPXR) activation by small molecules, qHTS assay (AID 1346983); settings: rPXR luciferase reporter cells, One-Glo luminescence, 24 h; stronger effect = higher value; note: nearly all actives have a fitted effect of over 20% in size
Sequence of Nuclear receptor subfamily 1 group I member 2 (Rattus norvegicus) (Q9R1A7 whole entry, looked up): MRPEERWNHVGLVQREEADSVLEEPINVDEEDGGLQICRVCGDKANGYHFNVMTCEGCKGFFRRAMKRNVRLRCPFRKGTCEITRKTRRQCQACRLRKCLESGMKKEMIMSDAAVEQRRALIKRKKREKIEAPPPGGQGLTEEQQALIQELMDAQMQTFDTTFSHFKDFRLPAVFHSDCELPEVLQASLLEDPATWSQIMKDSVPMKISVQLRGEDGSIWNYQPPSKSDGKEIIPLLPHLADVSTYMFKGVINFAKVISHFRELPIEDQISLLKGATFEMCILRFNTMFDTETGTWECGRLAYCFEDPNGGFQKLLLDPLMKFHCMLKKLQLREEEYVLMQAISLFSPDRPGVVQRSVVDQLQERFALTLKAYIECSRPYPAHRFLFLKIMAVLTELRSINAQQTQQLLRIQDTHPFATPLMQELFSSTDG
Outline: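 Cell-based rPXR luciferase reporter assay, 2,000 cells per well, rested 5hr at 37 C before compound addition in DMSO, then 24 hr at 37 C. One-Glo reagent was added and luminescence read after 30 min at room temperature.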

[14] = target: Nuclear receptor subfamily 1 group I member 2 (Homo sapiens) (UniProt O75469); test: CYP3A4 induction through human pregnane X receptor (PXR) by small molecules, qHTS assay (AID 1346984); note: nearly all actives have a fitted effect of over 40% in size
Outline: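 Quantitative HTS in DPX-2 cells, i.e. HepG2 transfected with PXR response element and CYP3A4-promoter luciferase. Compounds in DMSO incubated 24hr at 37C; then P450-Glo CYP3A4 substrate, 3uM final, 3hr; One-Glo luminescence.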
% is set by controls: 0 for no effect and ±100 for the full control effect.

O=C(O)C1=NN(c2ccc(S(=O)(=O)O)cc2)C(=O)C1
inactive: Potency [1] | Potency [2] | Potency [3] | Potency [4] | Potency [5] | Potency [6] | Potency [8] | Potency [9] | Potency [10]
active: Potency [7] 35.6 µM

CN=C(NC#N)NCCSCc1nc[nH]c1C
active: Potency [6] 31.4 µM and 15.5 µM | Potency [7] 22.2 µM and 34.7 µM | Potency [8] 19.8 µM and 15.5 µM
inactive: Potency [1] | Potency [2] | Potency [3] | Potency [4] | Potency [11] | Potency [9]

CCc1cccc(CC)c1N
inactive: Potency [1] | Potency [2] | Potency [3] | Potency [4] | Potency [5] | Potency [6] | Potency [9] | Potency [10]
active: Potency [8] 71 µM

NC1CCCCC1N (stereo unspecified)
inactive: Potency [1] | Potency [2] | Potency [3] | Potency [4] | Potency [9]

C=C1C[C@]23C[C@@]1(O)CC[C@H]2[C@@]12C=C[C@H](O)[C@@](C)(C(=O)O1)[C@H]2[C@@H]3C(=O)O
inactive: Potency [2] | Potency [3] | Potency [12] | Potency [4] | Potency [9]

O=c1n(CCCN2CCN(c3cccc(Cl)c3)CC2)nc2ccccn12
inactive: Potency [1] | Potency [2] | Potency [3] | Potency [4] | max activation [13] -1.08%

C1CCCNCC1
inactive: Potency [1] | Potency [2] | Potency [3] | Potency [4] | Potency [5] | Potency [6] | Potency [8] | Potency [9] | Potency [10]

Brc1ccc(Oc2ccc(Br)cc2)cc1
active: Potency [7] 12.6 µM and 5.03 µM | Potency [8] 35.6 µM
inactive: Potency [1] | Potency [2] | Potency [3] | Potency [4] | Potency [5] | Potency [6] | Potency [10]

CC(CN1c2ccccc2Sc2ccccc21)N(C)C (stereo unspecified)
inactive: Potency [2] | Potency [10]
active: Potency [1] 44.7 µM and 48.6 µM | Potency [3] 61.1 µM | Potency [9] 22.1 µM and 21.9 µM and 21.3 µM

C=C(CC(=O)O)C(=O)O
inactive: Potency [2] | Potency [3] | Potency [4] | Potency [9]

Nc1nc(N)c2nc(-c3ccccc3)c(N)nc2n1
64 µM (active) and inactive: Potency [6]
active: Potency [11] 36 µM and 31.7 µM and 24.5 µM
inactive: Potency [1] | Potency [2] | Potency [12] | Potency [4] | Potency [7] | Potency [9]

O=C1OC(=O)c2c(Cl)c(Cl)c(Cl)c(Cl)c21
inactive: Potency [1] | Potency [2] | Potency [3] | Potency [4] | Potency [5] | Potency [6] | Potency [8] | Potency [11] | Potency [9] | Potency [10]

NC(N)=S
inactive: Potency [1] | Potency [2] | Potency [3] | Potency [4] | Potency [5] | Potency [6] | Potency [8] | Potency [9] | Potency [10]

c1cnc2c(c1)ccc1cccnc12
inactive: Potency [2] | Potency [4] | Potency [9] | Potency [10]
active: Potency [1] 1.26 µM | Potency [3] 4.37 µM and 6.11 µM and 9.69 µM | Potency [5] 2.76 µM and 10.9 µM and 24.3 µM | Potency [7] 10.1 µM and 8.94 µM and 10 µM | Potency [8] 8.94 µM

CCCCCNCCCCC
active: Potency [6] 36.4 µM
inactive: Potency [1] | Potency [2] | Potency [3] | Potency [4] | Potency [7] | Potency [8] | Potency [11] | Potency [9] | Potency [10]

CC(=O)OC[C@H]1O[C@@](COC(C)=O)(O[C@H]2O[C@H](COC(C)=O)[C@@H](OC(C)=O)[C@H](OC(C)=O)[C@H]2OC(C)=O)[C@@H](OC(C)=O)[C@@H]1OC(C)=O
inactive: Potency [1] | Potency [2] | Potency [3] | Potency [4] | max activation [13] -1.94% | Potency [14] | Potency [6] | Potency [7] | Potency [11] | Potency [9]
